# Screening data as filed in PubChem.
# A selection: hits, their analogues and other compounds. The true share with any hit is near 2.3%.
# CHRM1 antagonist: blocks human M1 muscarinic receptor. inhibition, % at 3 µM. P11229. 1.3% of 360,000 active. CHO-K1 hM1, Fluo-8 calcium fluorescence, ACh EC80 antagonist;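 active = percent inhibition above its own plate's cutoff, namely the mean of that plate's compound wells plus 3 SD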;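 note: peak over basal fluorescence ratio during 140 s after agonist addition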
# Target sequence (P11229 whole entry, looked up): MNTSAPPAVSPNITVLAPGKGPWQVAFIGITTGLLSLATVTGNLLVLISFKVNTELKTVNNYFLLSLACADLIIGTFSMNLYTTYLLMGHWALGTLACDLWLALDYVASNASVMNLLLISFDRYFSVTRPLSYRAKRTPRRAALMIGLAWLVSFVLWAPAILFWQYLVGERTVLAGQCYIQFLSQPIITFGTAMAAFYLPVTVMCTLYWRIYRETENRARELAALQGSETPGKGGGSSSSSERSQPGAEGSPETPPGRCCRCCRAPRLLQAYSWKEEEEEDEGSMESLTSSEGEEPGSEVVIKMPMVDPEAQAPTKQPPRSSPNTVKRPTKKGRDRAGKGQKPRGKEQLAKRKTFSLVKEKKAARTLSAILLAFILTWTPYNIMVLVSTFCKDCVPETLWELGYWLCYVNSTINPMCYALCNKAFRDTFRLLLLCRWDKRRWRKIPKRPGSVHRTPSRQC
# CHO-K1 Ca ag: nonselective activator or artifact in parental CHO-K1 cells; Fluo-8 calcium fluorescence; scaled to maximal ATP response, vehicle zero; 0.48% of 360,000 active; activation, % at 3 µM; in the data active = activation above about 15%;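 note: untransfected CHO-K1 host cells lacking M1 receptor as counterscreen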
# M1 PAM parental: counter-screen for M1 PAMs: effect in parental CHO-K1 cells; AID 602247; ATP EC20, Fluo-8 calcium fluorescence; 0% at ATP EC20, 100% at ATP max; 0.02% of 360,000 active; activation, % at 3 µM;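 active = activation above the run cutoff, the mean activation of all test compounds plus 3 SD, cut at about 40% in these data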;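 note: peak over basal fluorescence ratio in a 140 s read after ATP addition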
# CHRM1 PAM: positive allosteric modulators of human M1 muscarinic receptor; CHO-K1 hM1, Fluo-8 calcium fluorescence, ACh EC20; 0% = ACh EC20, 100% = maximal ACh; 0.088% of 360,000 active; activation, % at 3 µM; in the data active = activation above about 19%, passing the limit was not always enough
# CHO-K1 Ca antag: counter-screen for M1 antagonists: effect in parental CHO-K1 cells; inhibition, % at 3 µM; AID 602250; ATP-induced calcium, Fluo-8 fluorescence; 0.6% of 360,000 active;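 active = inhibition above a per-plate cutoff, the plate's mean sample inhibition plus 3 SD, cut at about 24% in these data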
# M1 ag: agonists of human M1 muscarinic receptor | AID 588814 | 0.33% of 360,000 active | P11229 | CHO-K1 hM1, Fluo-8 calcium fluorescence, agonist mode; 0% DMSO, 100% acetylcholine EC100 | activation, % at 3 µM;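 active = activation above the run's mean compound activation plus 3 SD, cut at about 16% in these data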;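 note: peak over basal fluorescence ratio within a 140 s kinetic read after compound addition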
# A number is an active result; i = inactive; nt = no result given.
SMILES,CHRM1 antagonist,CHO-K1 Ca ag,M1 PAM parental,CHRM1 PAM,CHO-K1 Ca antag,M1 ag
O=C(CCN1C(=O)c2ccccc2C1=O)NCc1ccc(Cl)cc1,i,i,i,i,i,i
CC1CCC(CN2CCN=C2Nc2ccccc2)CC1 (stereo not drawn),34,i,i,i,i,i
Cc1ccc(S(=O)(=O)N(CC(=O)Nc2ccccc2C(=O)O)c2ccccc2)cc1,i,15.8,i,i,i,i
O=[N+]([O-])c1ccc(COc2ccc(CNc3ccccc3)cc2)cc1,26,i,i,i,i,i
COc1ccc(OC)c(C2C(C#N)=C(N)Oc3c2c(C)nn3-c2ccc(C)cc2)c1 (stereo not drawn),i,i,i,i,28,i
O=C(CC(c1ccccc1O)N1CCCCC1)N1CCCCC1 (stereo not drawn),69.8,i,i,i,i,i
Cc1c(C(=O)NCc2ccc(C(F)(F)F)cc2)sc(=O)n1Cc1cccc(F)c1,39.2,22.7,i,i,i,37.1
Cc1ccc(C)c(NC(=O)Cn2cc(C(=O)C3CC3)c3ccccc32)c1,i,i,i,i,25,i
CCOC(=O)C1=C(NC(=S)NC(=O)c2ccccc2)c2ccccc2CC1C(C)C (stereo not drawn),i,i,i,i,i,i
COc1cccc(C2SCC(=O)N2c2ccc(Cl)cc2)c1OC (stereo not drawn),50.7,i,i,i,i,i
COc1ccc(NS(=O)(=O)c2cccc(C(=O)N(C)CC(=O)Nc3ccc(C)cc3)c2)cc1,i,i,i,i,i,i
O=C(O)CC1(CC(=O)Nc2ccc(F)c(Cl)c2)CCCCC1,i,i,i,i,i,i
O=C(CSc1ccc(S(=O)(=O)N2CCCC2)cn1)Nc1ccc([N+](=O)[O-])cc1C(F)(F)F,i,i,i,i,i,i
O=C(NC(=S)Nc1ccc(S(=O)(=O)Nc2nccs2)cc1)C1CC1,i,i,i,i,i,i
CC(C)(C)c1cc(C(=O)NCCN2CCCC2)cc(C(C)(C)C)c1,i,i,i,i,i,i
c1ccc(-c2csc(CN3CCCCC3)n2)cc1,i,i,i,i,i,i
N#Cc1ccc(OCC(=O)OCC(=O)Nc2sccc2C(N)=O)cc1,i,16.0,i,i,i,i
COc1cccc(COc2cc3ccccc3nc2C)c1,34,i,i,i,i,i
CC1CCC(NC(=O)c2nn(C)c3c2CSc2ccccc2-3)CC1 (stereo not drawn),i,i,i,i,i,i
Nc1ccccc1Oc1ccc2ccccc2c1,i,i,i,i,i,i
COC(=O)CSc1nnc2n(-c3ccc(OC)cc3)c(=O)c3c4c(sc3n12)CCCCC4,i,i,i,i,24.3,i
O=CNc1cc(-c2ccccc2)cn2c(-c3ccc(F)c(Cl)c3)cnc12,i,i,i,i,i,i
CCN1CCN(c2ccc(NC(=O)c3ccco3)cc2Cl)CC1,i,i,i,i,i,i
Cc1onc(-c2ccccc2)c1C(=O)NNC(=S)NC(=O)c1ccc(Br)cc1,i,65,i,i,i,75
CCCOC1CCCN(Cc2nc(-c3cnccn3)no2)C1 (stereo not drawn),i,i,i,i,i,i
SMILES,CHRM1 antagonist,CHO-K1 Ca ag,M1 PAM parental,CHRM1 PAM,CHO-K1 Ca antag,M1 ag
S=c1nc(C2CC2)n(-c2ccccc2)[nH]1,i,i,i,i,i,i
Cc1nn(C(C)C(=O)NCCc2ccco2)c(=O)c2nn(-c3ccccc3)c(C)c12 (stereo not drawn),i,i,i,31,i,i
CN(Cc1ccc(OC(F)F)cc1)C(=O)c1cccc(S(=O)(=O)N2CCN(Cc3ccccc3)CC2)c1,33,i,i,i,i,i
CCc1ccc(CN(C)C(=O)c2cc(COc3cccc4cnccc34)on2)cc1,i,i,i,i,25.1,i
Cc1ccc(S(=O)(=O)N2CCN(CC(=O)Nc3ccccc3C(=O)NC3CC3)CC2)cc1,i,i,i,i,i,i
CN1CCN(c2ccc(Cl)cc2NS(=O)(=O)c2ccccc2Cl)CC1,36,i,i,i,i,i
COc1cccc(N2CCN(CC(=O)Nc3ccccc3C(=O)NCc3ccccc3)CC2)c1,34.3,i,i,i,i,i
CN1CCC(=C2c3ccccc3Sc3ccccc32)CC1,100,i,i,i,i,i
CC(=O)OCCn1c2nc(=O)[nH]c(=O)c-2nc2cc(C)c(C)cc21,38,186,i,i,38,202
COc1ccc(CCC(=O)N(C)CC(=O)Nc2ccc(Cl)c(C(F)(F)F)c2)cc1,i,i,i,i,i,i
CCCNc1ncnc2nc[nH]c12,i,i,i,i,i,i
COc1ccc(CN2CCC(Cc3ccccc3)CC2)cc1OC,i,i,i,i,i,i
CCN1CCN(C(=O)c2c(-c3c(Cl)cccc3Cl)noc2C)CC1,i,i,i,i,i,i
Cc1ccc2c(c1)C1CN(C)CCC1N2S(=O)(=O)c1cc(C(F)(F)F)ccc1Cl (stereo not drawn),i,i,i,i,i,i
N#CN(CC(N)=O)c1nc(N2CCCCC2)nc(N2CCCCC2)n1,i,i,i,i,28,i
Cc1ccc2c(c1)C1CN(C)CCC1N2C(=O)c1cccc(S(=O)(=O)N2CC(C)CC(C)C2)c1 (stereo not drawn),37.4,i,i,i,i,i
Cc1ccc(/C=N\NC(=O)c2ccc3c(c2)OCO3)o1,i,i,i,i,i,i
Cc1c(NC(=O)Nc2ccc(Cl)c(Cl)c2)c(=O)n(-c2ccccc2)n1C,40,i,i,i,i,i
O=C(O)CCCC(=O)Nc1ccn(-c2ccccc2)n1,i,i,i,i,i,i
COc1ccccc1NCC(=O)N/N=C/C=C/c1ccccc1,i,i,i,i,24,i
N#C/C(C(=O)NCc1ccccc1)=C1/N=C(NC(=O)c2ccco2)c2ccccc21,i,17,i,i,i,i
COc1ccc(-n2ncc3c(=O)n(CC(=O)N(C(C)C)C(C)C)cnc32)cc1,i,i,i,i,i,i
OC(CNCCc1ccc(C(F)(F)F)cc1)COC(c1ccccc1)c1ccccc1 (stereo not drawn),76,i,i,i,i,i
Cc1ccc(-c2cc(C(=O)N/N=C/c3c(C)nn(C)c3C)c3ccccc3n2)c(C)c1,i,i,i,i,24.5,i
